Drawing on ChEMBL document CHEMBL1157539, “Thousands of chemical starting points for antimalarial lead identification” (Nature, 2010), this text covers Inhibition for 37 molecules.

Usually Inhibition stands for how much of the control response was suppressed. Read a low Inhibition as a weak effect.

For one assay, the system named is Plasmodium falciparum. The experiment in a line: GSK_TCMDC: Inhibition of Plasmodium falciparum 3D7 in whole red blood cells, using parasite LDH activity as an index of growth. Test compounds present at 2uM. Type of assay: functional.
In turn, `CCCc1cc(N2CCC(N3CCCC3)CC2)nc(Nc2ccc(Cl)cc2)n1` showed an Inhibition of 96%.

The molecule `CC(C)[C@H](NC(=O)c1ccc(O)c(-c2ccc(Cl)c(Cl)c2)c1)C(=O)NCCN(C)C` yielded an Inhibition of 92%.

With `COc1ccc2ncc(F)c(CCN3C4CCC3CC(NCc3cc5c(cn3)OCS5)C4)c2n1.Cl` (configuration not stated), the Inhibition is 95%.

Another assay deals with Plasmodium falciparum. Put plainly: GSK_TCMDC: Inhibition of Plasmodium falciparum Dd2 in whole red blood cells, using parasite LDH activity as an index of growth. Test compounds present at 2uM. The class given is functional.
Regarding `Nc1ccc2[nH]cc(C3CCN(CC4CCC(NC(=O)/C=C/c5ccc(Cl)c(Cl)c5)CC4)CC3)c2n1` (configuration not stated), the Inhibition was 93%.

On to `Cl.NC(=O)N1CCN(Cc2ccc(Br)cc2)CC1`, for which the Inhibition worked out at 0%.

The molecule `Cc1ccccc1C1CCN(C2CCC(NC(=O)c3ccc(-c4cccs4)s3)CC2)CC1` (configuration not stated) registered an Inhibition of 54%.

In the case of `CC(=O)Nc1ncc(C(=O)Nc2cccc(-c3cccc(-c4nc5cccc(C)c5[nH]4)c3)c2)s1`, the Inhibition amounted to 64%.

`CN(C)CCCOc1c(C(C)(C)C)cc(-c2cc(C(C)(C)C)c(OCCCN(C)C)c(C(C)(C)C)c2)cc1C(C)(C)C` yielded an Inhibition of 99%.

Turning to `Cc1cc(N[C@@H](Cc2ccccc2)C(=O)NCCc2ccccc2)nc(NCc2ccccc2C)n1.O=C(O)C(F)(F)F`, the Inhibition is given as 85%.

On to `CC1CN(Cc2ccccc2)CCN1c1ccc(NC(=O)c2ccc(F)cc2)cc1.O=C(O)C(F)(F)F` (configuration not stated), for which the Inhibition is on record as 89%.

As for `O=C(/C=C/c1ccc(Cl)c(Cl)c1)NCCCCCN1CCC(NC(=O)c2ccc3ccccc3c2)CC1`, the Inhibition is listed as 20%.

On to `CN(C(=O)c1ccccc1)C1c2cc(C#N)ccc2OC(C)(C)C1O` (configuration not stated), for which the Inhibition amounted to 4%.

Consider `Cn1cc(C2CCN(CCCCNC(=O)c3ccc(-c4ccc(C(F)(F)F)cc4)c(CO)c3)CC2)c2ccccc21`, for which the Inhibition came to 16%.

As to `O=c1cc(NCCC(CNCCc2ccccc2)NCc2cc(Br)cc(Br)c2)[nH]c2ccccc12` (configuration not stated), the Inhibition stood at 47%.

`Cc1nc2c(c(O)c1Cl)-c1ccc(Oc3cccc(C(F)(F)F)c3)cc1C2=O` showed an Inhibition of 97%.

In turn, `COc1ccc(NC(=O)/C=C/c2ccc(Cl)c(Cl)c2)cc1N1CCN(C)CC1` gave an Inhibition of 20%.

For `Cc1cccc2nc(-c3ccc(-c4cccc(NC(=O)NCc5cccc(F)c5)c4)cc3)[nH]c12`, the Inhibition was found to be 5%.

Regarding `O=C(O)C(F)(F)F.O=S(=O)(NCCN1CCCC1)c1ccc(-c2ccc(CNCc3ccc(F)cc3)cc2)cc1F`, the Inhibition stood at 21%.

Molecule `CCc1ccccc1N=C1c2c(cccc2[N+](=O)[O-])C(=O)C1C(C)=O` (configuration not stated) yielded an Inhibition of 96%.

The molecule `Cc1cccc2nc(-c3cccc(-c4cccc(CN5CCN(c6ccc(C#N)cn6)CC5)c4)c3)[nH]c12.O=C(O)C(F)(F)F` returned an Inhibition of 34%.

With `CCN(CC)CCCn1c(N)c(-c2nc3ccccc3[nH]2)c2nc(C#N)c(C#N)nc21`, the Inhibition is reported as 99%.

As to `O=C(NCCN1CCCCC1)c1ccc(Nc2nccc(Nc3ccc(Oc4ccccc4)cc3)n2)cc1`, the Inhibition worked out at 91%.

As for `Cc1ccc2[nH]c(Nc3ccc(Nc4nc5cc(C)ccc5[nH]4)c(C)c3)nc2c1`, the Inhibition was 94%.

In turn, `c1ccc(Oc2ccc(Nc3ccnc4cc(-c5ccc(CN6CCOCC6)o5)ccc34)cc2)nc1` displayed an Inhibition of 73%.

Consider `Cc1[nH]c(C)c(-c2ccc(/C=C/c3ccccn3)cc2)c(=O)c1Cl`, for which the Inhibition is listed as 96%.

Take `Cc1ccc2nc(C)cc(NC(=O)Nc3ccc(N(C)C)cc3)c2c1`: the Inhibition is listed as 41%.

`Clc1ccc(CNC2CCN(CC3CCCCC3)CC2)cc1.O=C(O)C(F)(F)F` gave an Inhibition of 15%.

`COc1cc(NCCCCNc2ccc(Cl)c(Cl)c2)nc2ccccc12` had an Inhibition of 68%.

Molecule `Cc1cc2c(cc1C(F)(F)F)N(C(=O)Nc1cc(OCCN(C)C)cc(C(F)(F)F)c1)CC2.Cl` displayed an Inhibition of 19%.

As for `COc1cccc(OC2CCN(C(=O)c3cc(C(C)(C)C)nn3Cc3ccccc3)CC2)c1`, the Inhibition was 98%.

The molecule `O=C(Nc1cccc(OC2CCN(Cc3ccc(F)cc3)CC2)c1)c1ccc(C(F)(F)F)cc1.O=C(O)C(F)(F)F` had an Inhibition of 6%.

Molecule `CNc1ccc(CNCc2cccc(-c3ccc(-c4nc5cccc(C)c5[nH]4)cc3)c2)cc1.O=C(O)C(F)(F)F` yielded an Inhibition of 83%.

`CCNc1cc(C(=O)N[C@@H](Cc2ccccc2)[C@H](O)CNCCCc2ccc(OC)cc2)cc(N2CCCC2=O)c1.O=C(O)C(F)(F)F`: the Inhibition came out at 96%.

With `CCCCCCN1CCCN(Cc2ccc(C(=O)Nc3ccc(C(C)(C)C)cc3)cc2)CC1.O=C(O)C(F)(F)F`, the Inhibition was 32%.

On to `COc1ccc(Cl)cc1-c1nc(C(=O)NCCN2CCCCC2)c(C(C)C)s1.O=C(O)C(F)(F)F`, for which the Inhibition was determined as 37%.

In turn, `O=C(Nc1ccc(Br)c(C(F)(F)F)c1)c1cccc([N+](=O)[O-])c1` registered an Inhibition of 3%.

As for `CN(C)C(CNC(=O)c1cc(-c2ccncc2)c(-c2ccc(Cl)c(O)c2)o1)c1ccccc1.O=C(O)C(F)(F)F` (configuration not stated), the Inhibition was determined as 28%.
